This passage reports Potency results from PubChem BioAssay AID2533 (National Center for Advancing Translational Sciences (NCATS), 2010).

Each structure is given as a SMILES string. Values joined by “and” are separate entries in the source; they are usually repeats but may differ in a detail not shown here. Identical values can stand only once. Inconclusive results are not listed. A call without a number means that no potency is given here. Active and inactive are the calls of the source. Calls follow the shape of the dose curve; as a rule, active = well fitted activation curve with a large enough effect; inconclusive = small, poorly fitted or top-dose-only effect; inactive = flat fitted curve, though single readings scatter.
Potency is read from the fitted curve at half-maximal effect.

Sequence of Pyruvate kinase PKM (Homo sapiens) (P14618 whole entry, looked up, canonical isoform): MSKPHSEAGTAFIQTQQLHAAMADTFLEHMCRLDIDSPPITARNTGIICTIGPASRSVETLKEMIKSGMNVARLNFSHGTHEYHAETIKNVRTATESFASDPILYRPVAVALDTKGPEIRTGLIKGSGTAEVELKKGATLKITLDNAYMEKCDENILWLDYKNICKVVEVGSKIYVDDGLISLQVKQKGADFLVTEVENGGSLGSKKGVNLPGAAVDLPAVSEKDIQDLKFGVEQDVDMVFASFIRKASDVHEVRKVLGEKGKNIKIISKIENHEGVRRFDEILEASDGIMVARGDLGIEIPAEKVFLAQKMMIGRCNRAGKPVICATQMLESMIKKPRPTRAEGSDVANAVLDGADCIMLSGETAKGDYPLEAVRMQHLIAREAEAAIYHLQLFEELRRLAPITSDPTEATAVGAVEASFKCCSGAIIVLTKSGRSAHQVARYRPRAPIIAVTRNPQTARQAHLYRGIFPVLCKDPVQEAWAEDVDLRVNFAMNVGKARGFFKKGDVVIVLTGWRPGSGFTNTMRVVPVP

In the assay the target is Pyruvate kinase PKM (Homo sapiens) (UniProt P14618). Kind of assay: Confirmation Concentration-Response Assay for Activators of Human Muscle isoform 2 Pyruvate Kinase: for Probe SAR. Also: nearly all actives have a fitted effect of over 60% in size. The settings on record: purified PKM2, ATP generation, Kinase-Glo luminescence; series mostly up to 57.5 µM. The text has this:
NIH Chemical Genomics Center [NCGC]
Matthew G. Vander Heiden, M.D., Ph.D. [Harvard Medical School, 77 Avenue Louis Pasteur, Boston, MA 02115]
Human pyruvate kinase muscle 2 (hPK-M2) enzyme was supplied as a highly purified (>95% pure) preparation from Harvard Medical School and assayed for its ability to generate ATP from ADP using phosphoenolpyruvate (PEP) as a substrate. ATP generation was detected in a coupled reaction by luciferase-mediated luminescence, an ATP-dependent process. […] The enzyme was assayed at an intermediate level of activity to screen for both inhibitors and activators.
NCGC Assay Protocol Summary:
Three uL of substrate mix (at r.t.) in assay buffer (50 mM Imidazole pH7.2, 50 mM KCl, 7 mM MgCl2, 0.01% Tween 20, 0.05% BSA) was dispensed into white solid bottom 1,536 well microtiter plates so that the final concentrations of substrates in the assay were 0.1 mM ADP and 0.5 mM PEP. 23 nL of compound were delivered by a pin tool and 1 uL of enzyme mix (final concentration of 0.1 nM) in assay buffer (4 degree Celsius) was added. Plates were incubated at room temperature for 1 hour. Two uL of detection mix (Kinase-Glo, Promega; at 4 degree Celsius protected from light) was added and luminescence read by a ViewLux (Perkin Elmer) at 1 second exposure/plate. Data were normalized to the uninhibited (column 3) and AC100 inhibition (no enzyme in column 2). To monitor activation, the first column contained a titration of the activator, NCGC00031955-03 (16-point 1:2 dilutions in duplicate starting at 57 uM) and the first 16 rows of column 4 contained 57 uM of NCGC00031955-03.
In the case of `N#Cc1ccc(OC2=NS(=O)(=O)c3ccccc32)cc1`, the Potency result is “inactive”.
As to `O=C1CCc2cc(S(=O)(=O)Nc3ccc4c(c3)OCCO4)ccc2N1`, the Potency was 20.6 µM (active).
Consider `O=S1(=O)N=C(Oc2ccccc2F)c2ccccc21`, for which the Potency entry is “inactive”.
Take `O=C1CCc2cc(S(=O)(=O)Nc3ccc(Cl)cc3)ccc2N1`: the Potency was 2.06 µM (active).
Then `CCSC1=NS(=O)(=O)c2ccccc21`, with “inactive”; and `Cc1ccc(NS(=O)(=O)c2ccc3c(c2)oc(=O)n3C)cc1C`, with 10.3 µM (active).
For `COc1ccc(OC2=NS(=O)(=O)c3ccccc32)cc1`, the Potency result was “inactive”.
As to `O=S(=O)(Nc1ccc(O)c(NS(=O)(=O)c2ccccc2)c1)c1ccccc1`, the Potency result was “inactive”.
On to `CNc1cccc(S(=O)(=O)N2CCCN(S(=O)(=O)c3ccc4c(c3)OCCO4)CC2)c1`, for which the Potency was 0.103 µM (active).
Then `CC(=O)Nc1cccc(S(=O)(=O)N2CCN(S(=O)(=O)c3ccc4c(c3)OCCO4)CC2)c1`, with 1.03 µM (active); and `O=C1c2ccccc2C(=O)N1c1cccc2ccncc12`, with “inactive”.
With `O=C1c2ccccc2C(=O)N1Cc1ccccc1`, the Potency entry was “inactive”.
Consider `O=S(=O)(c1ccc2c(c1)OCCO2)N1CCN(S(=O)(=O)c2c(F)cccc2F)CC1`, for which the Potency was 517 nM (active) and 183 nM (active) and 291 nM (active).
Turning to `Cc1ccc(NS(=O)(=O)c2ccc3c(c2)n(C)c(=O)n3C)cc1C`, the Potency is 1.46 µM (active).
As for `COc1cccc(OC2=NS(=O)(=O)c3ccccc32)c1`, the Potency entry is “inactive”.
Turning to `Cc1cc(N2C(=O)c3ccccc3C2=O)n[nH]1`, the Potency entry is “inactive”.
Turning to `Cc1ccc(NS(=O)(=O)c2cc3c(cc2Br)NC(=O)CO3)cc1C`, the Potency is 18.3 µM (active).
As to `O=C1CCc2cc(S(=O)(=O)Nc3cccc(F)c3)ccc2N1`, the Potency is 0.919 µM (active).
As for `O=C1CCc2cc(S(=O)(=O)Nc3ccccn3)ccc2N1`, the Potency entry was “inactive”.
As for `O=C1c2ccccc2C(=O)N1c1noc2ccccc12`, the Potency result is “inactive”.
In the case of `CNc1cccc(S(=O)(=O)N2CCN(S(=O)(=O)c3ccc4c(c3)OCCO4)CC2)c1`, the Potency was 0.259 µM (active).
For `COc1cc(F)c(S(=O)(=O)N2CCCN(S(=O)(=O)c3cccc(NC(C)=O)c3)CC2)c(F)c1`, the Potency is 2.91 µM (active).
In the case of `Cc1ccc2nc(-c3cccs3)c(Nc3ccccc3)n2c1`, the Potency result was “inactive”.
For the compound `O=S1(=O)N=C(Oc2cccc(C(F)(F)F)c2)c2ccccc21`, the Potency result is “inactive”.
Take `CN(C)c1cccc(S(=O)(=O)N2CCCN(S(=O)(=O)c3ccc4c(c3)OCCO4)CC2)c1`: the Potency is 0.163 µM (active).
`O=S1(=O)N=C(Oc2ccc(Br)cc2)c2ccccc21`: the Potency entry is “inactive”.
Turning to `Cc1ccc2nc(-c3ccc(C)o3)c(Nc3ccc4c(c3)OCO4)n2c1`, the Potency entry is “inactive”.
In the case of `O=C1c2ccccc2C(=O)N1Cc1ccncc1`, the Potency result was “inactive”.
For `Cc1ccc(NS(=O)(=O)c2ccc3c(c2)CCC(=O)N3)cc1`, the Potency is 5.8 µM (active).
Take `Cc1ccc(OC2=NS(=O)(=O)c3ccccc32)cc1`: the Potency result is “inactive”.
With `O=C1CCc2cc(S(=O)(=O)Nc3ccc(F)cc3)ccc2N1`, the Potency was 6.51 µM (active).
Regarding `COc1cc(F)c(S(=O)(=O)N2CCN(S(=O)(=O)c3cccc(N)c3)CC2)c(F)c1`, the Potency is 0.0231 µM (active).
`CCNc1cccc(S(=O)(=O)N2CCCN(S(=O)(=O)c3ccc4c(c3)OCCO4)CC2)c1`: the Potency was 0.206 µM (active).
Then `O=S1(=O)N=C(Oc2ccccc2Br)c2ccccc21`, with “inactive”.
For the compound `O=S1(=O)N=C(Oc2ccccc2)c2ccccc21`, the Potency result is “inactive”.
Then `Nc1ccc(S(=O)(=O)N2CCN(S(=O)(=O)c3c(F)cccc3F)CC2)cc1`, with 0.919 µM (active).
Then `Cc1ccc(NS(=O)(=O)c2cc3c(cc2-c2ccco2)NC(=O)CO3)cc1C`, with 9.19 µM (active).
`Cc1ccc(NS(=O)(=O)c2cc3c(cc2N(C)C)NC(=O)CC3)cc1C`: the Potency is 0.366 µM (active).
Then `Cc1cc(NS(=O)(=O)c2ccc3c(c2)CCC(=O)N3)ccc1F`, with 0.461 µM (active); and `N#Cc1cccc(OC2=NS(=O)(=O)c3ccccc32)c1`, with “inactive”.
